The sequences below were run against DOCK1 (assay: pooled miR-30 sensor sort-seq; sequence = guide strand). Details: shRNA.

Sequence | sensor-assay potency score (higher = more potent)
TTGGAGACACACCTCAACCAAC | -1.22
TTCGTAACGTGTAACCTCGGTA | -0.19
TTATACATCATCACTACACAGC | -0.419
TTCTTTGTTCTCGTCGTGCATG | -1.13
TCATCGTACACAGACACCGTGA | -0.406
TATCTTGTGTTGACCAAGGTTG | -0.193
TATTATATCTGTTACATCCATC | -0.566

What follows are sequences tested against DOK4 in the same assay as above. Details: shRNA.

Sequence | sensor-assay potency score (higher = more potent)
TCTAGCTCTGAGTCGCAGGTGA | -0.0163
TAGTGTCTTGTACCACTCCTCT | -0.903
TTCCCCAGCATCACACATCCGG | -0.865
ATAGTGTCTTGTACCACTCCTC | -0.442
TTCTCCCAGACTGATGTCGTTG | -1.27
TTCTTCTCCATTTCCAGCAGGA | 0.267
TCTGAGTCGCAGGTGAAGGTAC | -0.935
TTTAGCAGGATGAATCTGTTGA | 0.432
TAGCTCTGAGTCGCAGGTGAAG | -1.6
TTGCTGATCTCAGTCACCTTGG | -0.109
TAGCAGGATGAATCTGTTGAGG | -1.03
TTGAGGAGGTCTGTTTCCGAGC | -1.09

What follows are sequences tested against DPEP3 in the same assay as above. Details: shRNA.

Sequence | sensor-assay potency score (higher = more potent)
TGAAGCTCTTCCTCGCTCCAGC | -0.659
TTTGAGAGCTGTTCAGACCTTC | 0.484
ATTCTTGTAACGCTGTCTCAGG | -0.648
TTCCACTTGTCTGAAGACCCGC | -0.394
TACATGTGGTGTCTGAACTTGG | -0.261
AAATTGTCACACACAGCTCTGG | -0.275
TCAACAAATTGTCACACACAGC | -1.21
AAGCACATTCTTGTAACGCTGT | 0.352
ATTTCGCAGGTTAACATCCTGA | -0.609
ATGTGGTGTCTGAACTTGGTGG | -0.807
TTGTCTGAAGACCCGCAGCAGG | -1.57
TTGGTGGAACTCTCTGCCCATG | -1.6
TGAACTTGGTGGAACTCTCTGC | 0.129

What follows are sequences tested against DPM2 in the same assay as above. Details: shRNA.

Sequence | sensor-assay potency score (higher = more potent)
TTGTGGATGACATGCTGACTGT | -1.33
TTGGTCTTCAGCATCACATAGG | -0.278
ATGAACAGTCCCACAAACAGGA | -0.342
TAGGTGAAGATGATCAGGCTAA | 0.29
TTCAGCATCACATAGGAGATGA | -0.473
TACTTGTGGATGACATGCTGAC | -0.0583
TCTTGGTCTTCAGCATCACATA | -1.79
ATACTTGTGGATGACATGCTGA | -0.113

Reference: the OligoGym collection
